DRD3 agonist – D3 dopamine receptor (human) agonism. P35462. D3R DiscoveRx beta-arrestin cells, luminescence, 90 min. max activation, %. 0.58% of 410,000 active. AID 652048; in the data active means max activation above about 30%
Target sequence (P35462 whole entry, looked up): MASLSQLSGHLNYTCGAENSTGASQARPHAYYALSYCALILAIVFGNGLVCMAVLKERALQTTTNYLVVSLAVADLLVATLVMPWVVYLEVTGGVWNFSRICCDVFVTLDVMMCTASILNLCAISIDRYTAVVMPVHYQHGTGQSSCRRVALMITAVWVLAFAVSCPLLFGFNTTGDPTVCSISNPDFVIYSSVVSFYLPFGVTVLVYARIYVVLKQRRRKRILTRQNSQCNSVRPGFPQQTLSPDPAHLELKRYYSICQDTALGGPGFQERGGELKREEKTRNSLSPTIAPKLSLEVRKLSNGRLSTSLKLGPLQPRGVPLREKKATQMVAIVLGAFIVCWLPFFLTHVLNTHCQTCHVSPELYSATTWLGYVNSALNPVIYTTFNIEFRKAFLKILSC
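Cells at 1500/well, incubated overnight, then treated with pinned compounds (dopamine as control) for 90 min at 37 degrees C. DiscoveRx reagent added for 30 - 60 minutes at room temperature; luminescence read.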
ATXN2 expr inh – reduces ATXN2 reporter expression in HEK-293 cells; HEK-293 ATXN2-luciferase reporter, luminescence, 24 h; Potency, µM (top dose mostly 57 µM), actives largely listed as inhibitors; 0.72% of 360,000 active; further: nearly all actives have a fitted effect of over 55% in size
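ATXN2-luciferase reporter cells (luciferase flanked by upstream and downstream ATXN2 gene portions) were treated 24 h at 37 °C with compounds at up to 57 uM. SteadyGlo luminescence gave expression; GF-AFC fluorescence gave viability.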
TGFb inhibitor – inhibitors of TGF-b signaling | HepG2 CAGA-GFP TGF-b/SMAD3 reporter, GFP fluorescence, 18 h; TGF-beta stimulated, 500 pg/mL final | Potency, µM (top dose mostly 46.1 µM), hits mostly inhibitors | 1.2% of 410,000 active; further: nearly all actives have a fitted effect of over 65% in size
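HEPG2 CAGA-GFP, 1000 cells/well; 2 h settle, 37 C; cpd via pin tool; TGF-b 500 pg/mL final; 18 h, 37 C; GFP imaging ex488/em500-530; %Activity normalised to -TGF-b and +DMSO controls; CRC fit, curve class.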
DRD3 antagonist – antagonists of human D3 dopamine receptor; max response, negative = inhibition, %; P35462; 2.5% of 360,000 active; D3R cells, DiscoveRx beta-arrestin luminescence, antagonist mode; hits give low values; AID 652054; in the data active means max response below about -50%; inconclusive means no clear call, values can overlap the other calls
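Cells expressing the human receptor were seeded at 1500 cells/well, incubated overnight at 37 degrees C in 5% CO2, then exposed to library compounds with dopamine controls for 90 minutes at 37 degrees C before luminescent detection.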
S2 tox – reduces viability in counter-screen for ATXN expression inhibitors. AID 651635. S2 cells (HEK-293 line with an ATXN2-luciferase reporter) viability, CellTiter-Fluor protease fluorescence, 24 h. Potency, µM (top dose mostly 56.7 µM), usual class: cytotoxic. 0.49% of 400,000 active; further: nearly all actives have a fitted effect of over 40% in size
HepG2 tox – kills HepG2 cells in TGF-b inhibitor counter-screen; HepG2 CAGA-GFP viability, ATP luminescence, 18 h; Potency, µM (doses to about 46.1 µM), actives largely listed as cytotoxic; 0.76% of 410,000 active; AID 588856
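HepG2 CAGA-GFP cells (1000/well, DMEM with 1% FBS) received compound, then TGF-beta at 500 pg/mL final, and were incubated 18 hours at 37 degrees C. Viability was read by CellTiter-Glo luminescence. Media-only wells were set as complete cell-killing and DMSO as no toxicity.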
Of the large screens only hits and unclear results are named; the others gave an inactive call; ! = not active in a repeat. An excerpt weighted towards active compounds, which were near 4.7% of everything screened. Unless noted, the call rests on the fitted dose curve; in most records, active means well fitted curve in the direction sought with a large enough effect; inconclusive means small, poorly fitted or top-dose-only effect, or another doubt; inactive means no such curve, though single readings can be large; an effect the other way counts as inactive or inconclusive.

CC(C)C1NCCc2c1sc1ccccc21 (stereo unspecified)	DRD3 antagonist -61
COC(=O)[C@@]1(Cc2ccc(F)cc2)[C@H]2c3cc(C(=O)N(C)C)n(Cc4ccccn4)c3C[C@H]2CN1C(=O)c1ccccc1	TGFb inhibitor inconclusive
COc1cc(SC#N)ccc1N=Cc1c(C)[nH]n(-c2ccc(C)c(C)c2)c1=O	ATXN2 expr inh 11µM, TGFb inhibitor inconclusive, S2 tox 13µM, HepG2 tox 8.9µM
Cc1cc(C)n(CC(=O)N2CCC(n3c(C(C)C)nc4cccnc43)CC2)n1	none (no result: DRD3 agonist, ATXN2 expr inh, TGFb inhibitor, DRD3 antagonist, HepG2 tox)
CCOC(=O)[C@@H](C)N(C(=O)OC(C)(C)C)S(=O)(=O)N(Cc1ccccc1)[C@H](C(=O)OC)C(C)C	TGFb inhibitor 10µM!, S2 tox inconclusive
CC(=O)N1c2ccc(S(=O)(=O)N3CCCCCC3)cc2CC1C(=O)NCc1ccc(Cl)cc1 (stereo unspecified)	none (no result: DRD3 antagonist)
COc1ccc(CNC(=O)C(=O)Nc2ccc(OC)cc2OC)cc1	none (no result: DRD3 antagonist)
N=c1n(CCO)c2ccccc2n1CCOc1ccc(Cl)cc1Cl	ATXN2 expr inh 20µM, TGFb inhibitor inconclusive, HepG2 tox 11.2µM (no result: S2 tox)
Cc1ccccc1C(=O)NCCc1csc(-c2ccc(C(F)(F)F)cc2)n1	none (no result: ATXN2 expr inh, DRD3 antagonist, S2 tox)
Cc1ccc(OCC(O)Cn2c(=N)n(CCN3CCCCC3)c3ccccc32)cc1 (stereo unspecified)	ATXN2 expr inh 25.1µM, TGFb inhibitor inconclusive, DRD3 antagonist -63.1, S2 tox inconclusive, HepG2 tox 12.6µM
Cc1ccc(-n2c(=O)[nH]c3cc(C(=O)NCCc4ccccc4)ccc3c2=O)cc1	none (no result: DRD3 antagonist)
CC(C)C(=O)Nc1cccc(COc2ccc(CN(Cc3ccccc3)C(=O)OC(C)(C)C)cc2)c1	DRD3 agonist 36
O=C(CCN1C(=O)/C(=C/c2cccs2)SC1=S)N1CCCCC1	DRD3 agonist 34, ATXN2 expr inh inconclusive, TGFb inhibitor inconclusive, S2 tox inconclusive
CC(C)CC(=O)Nc1n[nH]c2c1CN(C(=O)C1CCN(C)CC1)C2(C)C	ATXN2 expr inh 1.1µM (no result: DRD3 agonist, TGFb inhibitor, DRD3 antagonist, S2 tox, HepG2 tox)
CCN(CC)CCNC(=O)Cn1ncc2c3ccccc3n(Cc3ccc(Cl)cc3)c2c1=O	none (no result: DRD3 antagonist)
COc1ccccc1CC(=O)Nc1ccc(S(=O)(=O)N(C)C2CCN(C)CC2)cc1	DRD3 antagonist -51
O=C(CNc1ccc2ccccc2c1)N/N=C/c1ccc([N+](=O)[O-])o1	TGFb inhibitor 8.9µM, S2 tox inconclusive, HepG2 tox 7.9µM
CC12CCC(=O)C=C1CCC1C2CCC2(C)C1CCC2(O)C(=O)CO (stereo unspecified)	none
CC(CCN1CCN(c2ccc(F)cc2)CC1)c1ccccc1 (stereo unspecified)	DRD3 antagonist -76
C=CCNCCOCCOc1ccc(C)cc1Br	DRD3 antagonist inconclusive
Cc1ccc(OCCCn2ccnc2)c([N+](=O)[O-])c1	none
CC(C)(C)[C@H](N)C(=O)N[C@H]1CCC2C3CC=C4C[C@@H](O)CC[C@]4(C)C3CC[C@@]21C (stereo partly specified)	ATXN2 expr inh inconclusive, TGFb inhibitor 14µM (no result: S2 tox)
COc1cc(OC)c(OC)cc1CN1CCc2ccccc2C1	DRD3 antagonist inconclusive
CCCCNCCCOc1cccc(Cl)c1Cl	ATXN2 expr inh inconclusive, TGFb inhibitor inconclusive, DRD3 antagonist -81
COC(=O)C[C@H]1c2cc(F)ccc2S(=O)(=O)N1C1CC1	none (no result: DRD3 agonist, ATXN2 expr inh, DRD3 antagonist, S2 tox)
Cc1ccc(-n2cc(CNCCCn3ccnc3C)c(-c3ccc(F)cc3)n2)cc1	TGFb inhibitor inconclusive, S2 tox inconclusive, HepG2 tox 12.6µM
COc1cc(/C=C2\SC(=O)NC2=O)ccc1Oc1ccc([N+](=O)[O-])cc1[N+](=O)[O-]	TGFb inhibitor inconclusive
CN1CCc2nc(SCC(=O)Nc3ccc(Cl)cc3)c(C#N)cc2C1	DRD3 antagonist -60
CC(C)(C)c1nn(-c2ccccc2)c2nc(Cl)c(C=O)cc12	TGFb inhibitor inconclusive
O=C(N/N=C/c1ccc(C(F)(F)F)cc1)c1ccc(O)cc1	none
CC(=O)Nc1ccccc1NC(=O)c1ccc(C)cc1C	S2 tox inconclusive
Cc1c(Cl)cccc1NC(=O)Cn1c(=O)nc(-c2ccccc2)c2ccccc21	none (no result: ATXN2 expr inh, DRD3 antagonist, S2 tox)

Compound activity as filed in PubChem.
